PubChem BioAssay (EPA / NIEHS)
Inconclusive results are not listed. Calls of active or inactive are those of the source. The calls were made as follows, unless noted: active = hit-call score of the fitted dose curve at least 0.9, where 1 is the maximum; inactive = score below 0.9.

Columns and labels:
[1] = CCTE_Simmons_MITO_basal_resp_rate: CCTE's HepG2 Seahorse XF Respirometric Screening Assay at Basal Respiratory State, Simmons Lab (AID 2284001); conditions: actives raise or lower the signal
In short: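 HepG2 cells were given test chemicals at 7 concentrations, 125 nM to 100 uM final, and oxygen consumption rate was read every 6 min (3 min mix, 3 min measure) over 72 min. Basal-phase OCR was fitted bidirectionally against DMSO.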

[2] = CCTE_Simmons_MITO_max_resp_rate: CCTE's HepG2 Seahorse XF Respirometric Screening Assay at Maximal Respiratory State [uncoupled], Simmons Lab (AID 2284002); conditions: actives raise or lower the signal
In short: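 HepG2, Seahorse XF96, maximal OCR post-FCCP. Cpd 125 nM–100 uM final (7 conc), n=3 biological. Kinetic reads every 6 min (3 min mix/3 min measure) over 72 min; fit bidirectional vs DMSO.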

[3] = CCTE_Simmons_MITO_inhib_resp_rate: CCTE's HepG2 Seahorse XF Respirometric Screening Assay at Inhibited Respiratory State [full ETC block], Simmons Lab (AID 2284006); conditions: actives raise or lower the signal
In short: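 HepG2 cells on Seahorse XF96; oxygen consumption measured after test compound, then FCCP, then rotenone/antimycin A injections over 72 min. Test chemicals at 7 concentrations, 125 nM–100 uM final. OCR fitted bidirectionally versus DMSO.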

[4] = CCTE_Simmons_MITO_viability: CellTiter-Glo Viability Assessment for CCTE's HepG2 Seahorse XF Respirometric Screening Assay [post-hoc], Simmons Lab (AID 2284007; active = hit-call score of the fitted dose curve at least 0.9, where 1 is the maximum)
In short: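 HepG2 cells from the Seahorse XF respirometry run were exposed 90 min to a 7-point series, 125 nM–100 uM final, DMSO vehicle; ATP content then read by luciferase luminescence. Three biological replicates, technical singles; loss of signal fitted versus DMSO.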

[5] = CCTE_Harrill_HTTr_Viability_MCF7: CCTE's 6-hour Cell Viability Assessment for the High-Throughput Transcriptomics (HTTr) Platform, in MCF-7 cells cultured in DMEM + 10% fetal bovine serum, Harrill Lab (AID 2284010)
In short: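 Membrane integrity was scored by high-content imaging of propidium iodide dye exclusion after a 6 h exposure across an eight-point dilution series. Data were fitted bidirectionally relative to DMSO as negative control and baseline.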

[6] = CCTE_Harrill_HTTr_Apoptosis_MCF7: CCTE's 6-hour Apoptosis Assessment for the High-Throughput Transcriptomics (HTTr) Platform, in MCF-7 cells cultured in DMEM + 10% fetal bovine serum, Harrill Lab (AID 2284011)
In short: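 Read-out: CellEvent Caspase 3/7 Green signal by high content imaging, gain-of-signal indicating apoptosis. MCF-7 cells, DMEM + 10% FBS, eight-point dilution series, 6 h exposure. Curves fitted bidirectionally relative to DMSO negative control.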

[7] = CCTE_Harrill_HTTr_CellCount_MCF7: CCTE's Cell Proliferation Assessment for the High-Throughput Transcriptomics (HTTr) Platform, Harrill Lab (AID 2284012; active = hit-call score of the fitted dose curve at least 0.9, where 1 is the maximum;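 also: cells exposed to compound for six hours; intended direction is loss of nuclei count meaning fewer cells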)
In short: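 MCF-7 cells were exposed for 6 h to an eight-point dilution series; Hoechst-labeled nuclei were counted by high content imaging. Curves were fitted bidirectionally against DMSO as negative control and baseline, with signal loss indicating reduced cell count.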

[8] = CCTE_Shafer_MEA_acute_spike_number: CCTE's Neural Acute Assay for Total Number of Spikes, Shafer Lab (AID 2284008);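 as to AC50: curve fitted for decrease in spike count so AC50 reflects inhibitors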
In short: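 Rat cortical cultures, DIV 13/15, 37 C. 40 min baseline rec, cpd 0.03-40 uM, 40 min post-dose rec. Band-pass 300-5000 Hz, spike threshold 8x rms; % change in spike count per well, DMSO neg ctrl, loss-of-signal fit.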

[9] = CCTE_Shafer_MEA_acute_firing_rate_mean: CCTE's Neural Acute Assay for Mean Firing Rate, Shafer Lab (AID 2284009);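 also: analyzed for loss of signal so actives lower firing rate relative to DMSO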
In short: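 Read-out: well-mean spike rate (spikes/recording length/electrodes), % change from 40 min pre-dose baseline to 40 min with compound. Rat cortical cultures, DIV 13 or 15, 37 C; 0.03-40 uM; DMSO as negative control.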

[10] = CCTE_Shafer_MEA_acute_burst_number: CCTE's Neural Acute Assay for Single-Electrode Bursts, Shafer Lab (AID 2284013)
In short: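 Rat cortical cultures, DIV 13/15; 40 min baseline, then 40 min with compound 0.03-40 uM, 37 C. Spikes: 300-5000 Hz band-pass, threshold 8x rms noise. Readout = % change in single-electrode bursts vs baseline, loss-of-signal fit.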

[11] = CCTE_Shafer_MEA_acute_burst_duration_mean: CCTE's Neural Acute Assay for Mean Burst Duration, Shafer Lab (AID 2284014);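 also: hits are decreases in mean burst duration relative to DMSO controls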
In short: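 Primary rat cortical neurons on 16-electrode MEA wells, treated on DIV 13 or 15 with compound (0.03-40 uM; ≥3 wells each). 40-min baseline and 40-min exposure recordings at 37 C; percent change in mean burst duration per well versus DMSO.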

[12] = CCTE_Shafer_MEA_acute_per_burst_spike_number_mean: CCTE's Neural Acute Assay for Average Number of Spikes Per Burst, Shafer Lab (AID 2284015);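 also: hits are decreases in mean spikes per burst versus baseline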
In short: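 Rat primary cortical neurons on 48-well MEAs (DIV 13 or 15) were treated with 0.03-40 uM compound at 37 C. Mean spikes per burst over 40 min were recorded before and after exposure and expressed as percent change from baseline, relative to DMSO.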

[13] = CCTE_Shafer_MEA_acute_interburst_interval_mean: CCTE's Neural Acute Assay for Mean Interburst Interval, Shafer Lab (AID 2284016);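 also: percent change of mean interburst interval versus each well's own pre-dose baseline; curves fitted for decrease in interburst interval relative to DMSO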
In short: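 Rat primary cortical neurons on 48-well MEAs at DIV 13 or 15 were exposed acutely to 0.03-40 uM. Spikes detected at 8x rms noise, 37 C. Mean interburst interval from 40 min recordings expressed as percent change from 40 min pre-treatment baseline.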

[14] = CCTE_Shafer_MEA_acute_burst_percentage_mean: CCTE's Neural Acute Assay for Percentage of Spikes in a Burst, Shafer Lab (AID 2284017);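 as to AC50: curve fitted for loss of signal so potency reflects decreased burst percentage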
In short: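 Primary rat cortical neurons on 48-well MEA plates, treated on DIV 13 or 15 at 0.03-40 uM. Spikes detected at 8x rms noise at 37C; percent change from 40-min baseline to 40-min post-dose recording, fitted versus DMSO.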

[15] = CCTE_Shafer_MEA_acute_burst_percentage_std: CCTE's Neural Acute Assay for Standard Deviation of Burst Percentage, Shafer Lab (AID 2284018);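 also: fitted in the negative direction so actives lower burst percentage SD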
In short: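 Primary rat cortical neurons on 16-electrode MEA wells were recorded 40 min at baseline (DIV 13 or 15), then 40 min after compound (0.03-40 uM), at 37 C. Well value is SD across electrodes of spikes-in-bursts/total spikes; endpoint is percent change, DMSO-referenced.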

[16] = biological target: Nucleoli Translocation, AR (gene 367) (UniProt P10275); assay: UPITT_HCI_U2OS_AR_TIF2_Nucleoli_Antagonist: University of Pittsburgh U2OS Androgen Receptor-Transcriptional Intermediary Factor 2 (AR-TIF2) Antagonism High Content Imaging Assay for Nucleoli Translocation (AID 2283997; active = hit-call score of the fitted dose curve at least 0.9, where 1 is the maximum)
In short: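 U2OS cells expressing RFP-tagged human AR and GFP-tagged TIF2 were imaged by high-content fluorescence microscopy for red AR signal in the nucleolar region. Compounds were screened at 20 uM final (0.2% DMSO), with activity fitted relative to DHT as baseline.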

[17] = biological target: Nucleoli Translocation, AR (gene 367) (UniProt P10275); assay: UPITT_HCI_U2OS_AR_TIF2_Nucleoli_Agonist: University of Pittsburgh U2OS Androgen Receptor-Transcriptional Intermediary Factor 2 (AR-TIF2) Agonism High Content Imaging Assay for Nucleoli Translocation (AID 2283998; active = hit-call score of the fitted dose curve at least 0.9, where 1 is the maximum)
In short: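 RFP-AR / GFP-TIF2 cells; cpds diluted in serum-free medium; single-point screen 20 uM final (0.2% DMSO), actives confirmed in triplicate; conc-response 0.195–50 uM final (0.5% DMSO). Readout: nucleolar red fluorescence, positive direction vs DMSO.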

[18] = biological target: Ratio of Nucleoli Translocation and Cytoplasm, AR (gene 367) (UniProt P10275); assay: UPITT_HCI_U2OS_AR_TIF2_Nucleoli_Cytoplasm_Ratio_Antagonist: University of Pittsburgh U2OS Androgen Receptor-Transcriptional Intermediary Factor 2 (AR-TIF2) Antagonism High Content Imaging Assay for Ratio of Nucleoli Translocation and Cytoplasm (AID 2283999; active = hit-call score of the fitted dose curve at least 0.9, where 1 is the maximum;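 also: antagonists lower the DHT-driven ratio of nucleolar to cytoplasmic red signal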)
In short: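 U2OS cells expressing RFP-tagged human AR and GFP-tagged TIF2; compounds tested at 20 uM final (0.2% DMSO) in primary screen, 0.195–50 uM (0.5% DMSO) for concentration response. Readout: nucleolar-to-cytoplasmic red fluorescence ratio by high-content imaging, fitted relative to DHT.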

[19] = biological target: Ratio of Nucleoli Translocation and Cytoplasm, AR (gene 367) (UniProt P10275); assay: UPITT_HCI_U2OS_AR_TIF2_Nucleoli_Cytoplasm_Ratio_Agonist: University of Pittsburgh U2OS Androgen Receptor-Transcriptional Intermediary Factor 2 (AR-TIF2) Agonism High Content Imaging Assay for Ratio of Nucleoli Translocation and Cytoplasm (AID 2284000; active = hit-call score of the fitted dose curve at least 0.9, where 1 is the maximum;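 also: hits raise the red nucleolar to cytoplasm ratio above vehicle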)
In short: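 U2OS cells expressing RFP-tagged human AR and GFP-tagged TIF2 were imaged by high-content fluorescence microscopy. The endpoint is the ratio of nucleolar to cytoplasmic red fluorescence, fitted for gain of signal relative to DMSO. Concentration-response spanned 0.195 to 50 uM final (0.5% DMSO).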

DIO1 (gene 1733) = assay: CCTE_GLTED_hDIO1: CCTE's human Deiodinase 1 (DIO1) Inhibition Assay, Great Lakes Toxicology and Ecology Division (GLTED) Lab (AID 2283987; active = hit-call score of the fitted dose curve at least 0.9, where 1 is the maximum;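 also: isolated human DIO1 enzyme in a cell-free setup rather than cells; enzyme activity read as free iodide liberated from substrate via Sandell-Kolthoff colorimetry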)
In short: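 Steps: human DIO1 enzyme plus test chemical, 3 h incubation; free iodide then quantified in a second Sandell-Kolthoff step by absorbance. DMSO served as negative control and baseline.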

Measured: AC50

Chain of Ratio of Nucleoli Translocation and Cytoplasm, AR (gene 367) (P10275 whole entry, looked up): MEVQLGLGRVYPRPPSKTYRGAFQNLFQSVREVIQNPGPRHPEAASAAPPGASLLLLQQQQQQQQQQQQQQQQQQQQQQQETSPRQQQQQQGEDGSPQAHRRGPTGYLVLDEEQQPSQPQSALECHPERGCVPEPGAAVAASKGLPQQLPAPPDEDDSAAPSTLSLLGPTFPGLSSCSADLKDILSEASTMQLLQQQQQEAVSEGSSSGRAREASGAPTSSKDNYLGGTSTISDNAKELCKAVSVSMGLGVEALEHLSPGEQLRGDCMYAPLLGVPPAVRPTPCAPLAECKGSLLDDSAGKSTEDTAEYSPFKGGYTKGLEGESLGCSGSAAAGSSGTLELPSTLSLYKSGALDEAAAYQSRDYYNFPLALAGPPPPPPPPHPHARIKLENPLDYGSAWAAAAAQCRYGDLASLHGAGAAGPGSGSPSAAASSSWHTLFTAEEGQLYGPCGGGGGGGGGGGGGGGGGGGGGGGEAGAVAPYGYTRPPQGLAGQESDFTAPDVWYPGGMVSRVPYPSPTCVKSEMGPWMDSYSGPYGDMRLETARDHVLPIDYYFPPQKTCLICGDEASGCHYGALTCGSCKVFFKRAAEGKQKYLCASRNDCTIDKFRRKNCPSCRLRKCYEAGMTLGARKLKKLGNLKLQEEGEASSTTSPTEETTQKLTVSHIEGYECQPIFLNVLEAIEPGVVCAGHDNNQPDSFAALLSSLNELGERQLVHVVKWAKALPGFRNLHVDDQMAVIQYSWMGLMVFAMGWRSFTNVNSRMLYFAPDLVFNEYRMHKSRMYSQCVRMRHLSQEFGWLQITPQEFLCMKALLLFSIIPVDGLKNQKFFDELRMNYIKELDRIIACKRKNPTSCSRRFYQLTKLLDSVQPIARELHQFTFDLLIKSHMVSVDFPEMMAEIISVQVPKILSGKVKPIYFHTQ
Chain of Nucleoli Translocation, AR (gene 367) (P10275 whole entry, looked up): as above

CC(C)(C)c1ccc(O)cc1
active: [1] 37.2 µM
inactive: [2] | [3] | [4] | [5] | [6] | [7]

CCOP(=S)(OCC)SCSCC
inactive: [1] | [3] | [4] | [5] | [7]
active: [2] 50 µM

Nc1ccc(Sc2ccc(N)cc2)cc1
inactive: [5]

c1ccc2c(c1)Nc1ccccc1S2
inactive: [5] | [7] | [12] | [15]
active: [8] 4.42 µM | [9] 4.45 µM | [10] 3.97 µM | [11] 34.9 µM | [13] 4.14 µM | [14] 25.8 µM

CC1(C)CN=C(NN=C(/C=C/c2ccc(C(F)(F)F)cc2)/C=C/c2ccc(C(F)(F)F)cc2)NC1
active: [16] 9.92 µM
inactive: [17] | [18] | [19] | [5] | [7]

ClC1=C(Cl)C2(Cl)C3C(Cl)C(Cl)CC3C1(Cl)C2(Cl)Cl (stereo not drawn)
active: [16] 11.5 µM | [14] 0.29 µM
not listed: [1] | [2] | [3] | [4] | [6] | DIO1 (gene 1733)
inactive: all other assays above

CC(C)(C)N(NC(=O)c1ccc(Cl)cc1)C(=O)c1ccccc1
inactive: [16] | [17] | [18] | [5] | [6] | [7]

CCC1(c2ccccc2)C(=O)N=C(O)NC1=O (stereo not drawn)
inactive: [8] | [9] | [5] | [7] | [10] | [11] | [12] | [13] | [14] | [15]

CO/N=C(/C(=O)OC)c1ccccc1COc1ccccc1C
inactive: [16] | [17] | [18] | [19] | [5]

CCC(C)(C)c1ccc(O)cc1
active: [1] 49.9 µM | [2] 42.5 µM | [8] 0.186 µM | [9] 0.186 µM | [10] 0.283 µM | [13] 0.0877 µM | [14] 9.06 µM
inactive: [3] | [11] | [12] | [15]

CCOc1ccc(C(C)(C)COCc2cccc(Oc3ccccc3)c2)cc1
inactive: [8] | [9] | [5] | [7] | [10] | [11] | [12] | [15]
active: [13] 23.1 µM | [14] 25.4 µM

O=C(O)C1C(C(=O)O)C2(Cl)C(Cl)=C(Cl)C1(Cl)C2(Cl)Cl (stereo not drawn)
inactive: [8] | [9] | [5] | [7] | [10] | [11] | [12] | [13] | [14] | [15]

COP(=O)(CCC(=O)NCO)OC
inactive: [8] | [9] | [10] | [11] | [13] | [14] | [15]
active: [12] 0.145 µM

O=c1ssc(Cl)c1Cl
active: DIO1 (gene 1733) 0.149 µM

CCN(CC)c1ccccc1
inactive: [16] | [17] | [19] | [5] | [7]

Cc1ccc(N)cc1N
not listed: [4] | [16] | [17] | [18] | [19] | DIO1 (gene 1733)
inactive: all other assays above

CCCCN(CC)C(=O)SCCC
inactive: [16] | [17] | [18] | [19] | [5] | [6] | [7]

OCC1CO1 (stereo not drawn)
inactive: [5]

C=CC(=O)OCC(F)(F)C(F)F
active: DIO1 (gene 1733) 19.8 µM
